Screening data deposited in PubChem by National Center for Advancing Translational Sciences (NCATS).
Tau ThT inhib – qHTS for Inhibitors of Tau Fibril Formation, Thioflavin T Binding; Microtubule-associated protein tau (Homo sapiens), P10636; recombinant tau K18 P301L, heparin-induced fibrillization, ThT fluorescence; Potency, µM (highest dose often 57.4 µM), usual class: inhibitors; hit rate 2.1% among 270,000; also: nearly all actives have a fitted effect of over 55% in size
Target sequence (P10636 561-689 P618L limits assumed): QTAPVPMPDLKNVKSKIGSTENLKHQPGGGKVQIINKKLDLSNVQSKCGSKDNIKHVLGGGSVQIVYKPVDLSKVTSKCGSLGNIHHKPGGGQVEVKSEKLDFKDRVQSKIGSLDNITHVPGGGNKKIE
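Tau K18 P301L fragment (15 uM unlabeled plus 0.24 uM Alexa 594-labeled) in 100 mM sodium acetate pH 7 with compound, fibrillization induced by 20 uM heparin for 6 hr at 37 C. Thioflavin T (30 uM) added, fluorescence read after 1 hr (ex 450, em 510 nm).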
Tau fluor counter – Counterscreen qHTS for Inhibitors of Tau Fibril Formation, Fluorescence Polarization; tau K18 P301L (four-repeat tau fragment) Alexa594 fluorescence, heparin fibrillization; AID 1463, 2008; hit rate 0.93% among 280,000; Potency, µM (highest dose often 57.7 µM); also: nearly all actives have a fitted effect of over 55% in size
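Human K18 P301L tau (15 uM unlabeled plus 0.24 uM Alexa 594-labeled, final) in 100 mM sodium acetate pH 7 was mixed with compound and 20 uM heparin and incubated 6 hr at 37 C.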
TexasRed fluor – Total Fluorescence Counterscreen for Inhibitors of the Interaction of Thyroid Hormone Receptor and Steroid Receptor Coregulator 2; TRb/SRC2 Texas Red total fluorescence interference; Potency, µM (top dose mostly 106 µM); hit rate 0.29% among 280,000; AID 1479, 2009; active = well fitted curve in either direction with a large enough effect; inconclusive = small, poorly fitted or top-dose-only effect
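Human TRb ligand-binding domain at 0.6 uM with 20 nM Texas Red SRC2 peptide in Tris buffer containing 1 uM T3 and 5% DMSO, incubated with compound 5 h at ambient temperature. Total fluorescence (555/632 nm) calculated as parallel + 2 × perpendicular.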
Tau FP inhib – qHTS for Inhibitors of Tau Fibril Formation, Fluorescence Polarization; Microtubule-associated protein tau (Homo sapiens), P10636; K18 P301L tau heparin fibrillization, Alexa594 FP, 6 h; Potency, µM (titrated, usually from 57.7 µM), hits mostly inhibitors; hit rate 0.39% among 280,000; also: nearly all actives have a fitted effect of over 55% in size
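Human tau K18 […] P301L fragment, 15 uM unlabeled plus 0.24 uM Alexa 594-labeled tau (final), with compound and 20 uM heparin in 100 mM sodium acetate pH 7; 6 hr at 37 C, then Alexa 594 FP read.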
TRb-SRC2 inh – qHTS for Inhibitors of the Interaction of Thyroid Hormone Receptor and Steroid Receptor Coregulator 2; hit rate 0.065% among 280,000; TRbeta-SRC2 peptide binding, fluorescence polarization; receptor liganded with 1 µM T3; AID 1469, 2008; Potency, µM (doses to about 106 µM), hits mostly inhibitors; Thyroid hormone receptor beta (Homo sapiens), P10828; also: nearly all actives have a fitted effect of over 50% in size
Target sequence (P10828 whole entry, looked up): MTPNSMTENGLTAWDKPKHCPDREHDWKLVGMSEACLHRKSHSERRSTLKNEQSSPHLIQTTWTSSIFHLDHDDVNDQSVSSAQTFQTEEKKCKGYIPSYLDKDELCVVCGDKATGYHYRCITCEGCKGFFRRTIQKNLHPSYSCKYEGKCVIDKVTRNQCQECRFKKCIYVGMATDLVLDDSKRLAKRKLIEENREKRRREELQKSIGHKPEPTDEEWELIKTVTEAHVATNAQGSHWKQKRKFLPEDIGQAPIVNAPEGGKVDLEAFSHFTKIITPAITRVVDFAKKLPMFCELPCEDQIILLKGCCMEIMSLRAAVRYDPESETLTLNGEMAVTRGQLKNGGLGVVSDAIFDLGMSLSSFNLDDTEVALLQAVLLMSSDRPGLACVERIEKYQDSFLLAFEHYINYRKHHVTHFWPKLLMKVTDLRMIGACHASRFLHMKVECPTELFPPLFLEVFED
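Fluorescence polarization of 20 nM Texas Red SRC2 peptide with 0.6 uM human TRb ligand-binding domain, in Tris buffer with 1uM T3 and 5% DMSO. Incubated 5 hr ambient; normalized to unbound and bound controls.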
Of the large screens only hits and unclear results are named; the others gave an inactive call; [ ] = remark or other dose. An excerpt weighted towards active compounds, which were near 3% of everything screened. Unless noted, calls follow the shape of the dose curve; as a rule, active = well fitted curve in the direction sought with a large enough effect; inconclusive = small, poorly fitted or top-dose-only effect, or another doubt; inactive = no such curve, though single readings can be large; an effect the other way counts as inactive or inconclusive.

Cc1cc(C(=O)O)ccc1N/C=C1\CCCC(C)C1=O (stereo not given)	none
CCN(CC)S(=O)(=O)c1cc(C)ccc1NC(=S)Nc1cccnc1	Tau fluor counter inconclusive, Tau FP inhib 32µM
N#Cc1ccc(NC(=O)Nc2ccc(Oc3ccc(NC(=O)Nc4ccc(C#N)cc4)cc3)cc2)cc1	Tau ThT inhib inconclusive, Tau fluor counter 7.9µM[quencher], Tau FP inhib inconclusive
COc1cccc(CNC(=O)c2oc3ccc4c(c3c2C)C(=O)CC(C)(C)O4)c1OC	none
O=C(N/N=C/c1c[nH]c2ccccc12)c1cc(-c2cccc3ccccc23)n[nH]1	Tau ThT inhib inconclusive, Tau fluor counter 10µM[quencher]
Cc1nc(N)sc1-c1csc(Nc2ccccn2)n1	Tau ThT inhib 13µM, Tau fluor counter 14µM[quencher], Tau FP inhib inconclusive
O=c1[nH]ncc2ccccc12	none (no result: Tau ThT inhib, Tau fluor counter, Tau FP inhib)
CCCN1C(=O)/C(=C/c2ccc(N3CCCC3)c(C)c2)NC1=S	Tau ThT inhib inconclusive, Tau fluor counter 8.9µM[quencher], Tau FP inhib inconclusive
COc1ccc(/C=C2\CCCC(C(=O)C(F)(F)F)=C2O)cc1OC	Tau ThT inhib 16µM, Tau FP inhib inconclusive
Cc1ccc(CNc2nc(-c3cccs3)nc3ccccc23)cc1	Tau fluor counter inconclusive, Tau FP inhib 40µM
COc1ccc(C(=O)Nc2nc3c(s2)Cc2cc(OC)ccc2-3)cc1	Tau ThT inhib 2µM, Tau fluor counter 4µM[quencher]
COc1ccc(NC(=O)/C(C#N)=C\c2ccc(N3CCOCC3)o2)cc1	Tau ThT inhib 13µM, Tau fluor counter inconclusive
Cc1ccc(C)c(NC(=O)c2cc(-c3cccnc3)nc3ccccc23)c1	none
O=C1c2cccc3cccc(c23)C(=O)N1OS(=O)(=O)c1ccc(Cl)cc1	none
Cc1c(NC(=O)/C(C#N)=C/c2ccc(-c3cc(Cl)ccc3Cl)o2)c(=O)n(-c2ccccc2)n1C	Tau ThT inhib inconclusive, Tau FP inhib inconclusive
CN(C)c1ccc(/C=N\NC(=S)SCN2C(=O)C3CCC(C)(C2=O)C3(C)C)cc1 (stereo not given)	Tau ThT inhib 8.91µM, Tau fluor counter 12.6µM[quencher]
Cc1c(Cl)cccc1NC(=O)C1CCN(c2ncnc3c2nc2n3CCCCC2)CC1	Tau ThT inhib inconclusive, TexasRed fluor 20µM[quencher]
CN(C)S(=O)(=O)Oc1cccc(C(=O)Nc2cccc(Cl)c2)c1	Tau fluor counter inconclusive, Tau FP inhib inconclusive
C=Cc1c(C)/c2[n-]/c1=C\c1[n-]c(c(CC)c1C)/C=c1\[n-]c3c(c1C)C(=O)C(C(=O)[O-])C=3c1[n-]c(c(C)c1CCC(=O)[O-])\C=2.[Cu].[Na+].[Na+] (stereo not given)	Tau ThT inhib 14.1µM, Tau fluor counter 11.2µM[quencher], TexasRed fluor 25.1µM[quencher], Tau FP inhib 20µM, TRb-SRC2 inh 44.7µM
CCCCN(CC)C(=O)c1nn(C)c2c1CSc1ccccc1-2	Tau fluor counter 14.1µM[quencher], Tau FP inhib inconclusive
CCOc1ccc(C(=O)Nc2ccc(C(=O)OCc3cc(=O)n4nc(CC)sc4n3)cc2)cc1	none
O=c1c(O)c(-c2ccc(O)cc2)oc2cc(O)cc(O)c12	Tau ThT inhib 12.6µM, Tau fluor counter inconclusive
C=CCN1c2ccccc2[C@]23C[C@@H](C(=O)OC)N(S(=O)(=O)c4c(C)noc4C)C2=NC(C(=O)OC)=C(C(=O)OC)[C@H]13	none
COC(=O)c1cc(NC(=O)c2ccc3c(c2)N(Cc2cccc(Cl)c2)C(=O)c2ccccc2S3=O)cc(C(=O)OC)c1 (stereo not given)	Tau FP inhib inconclusive
CNC(=O)C1CCC(Cn2c(=O)c3sccc3n(CC(=O)NCc3ccccc3)c2=O)CC1 (stereo not given)	none
CCc1ccc(S(=O)(=O)c2c[nH]c3cc(OC)c(OC)cc3c2=O)cc1	none
CO[C@H]1COC(=O)[C@H](C)NC(=O)C/C=C\[C@@H](C)[C@H](OC)COC(=O)[C@@H](OCc2ccccc2)/C=C\[C@@H]1C	none
O=C(Nc1ccc(F)cc1F)Nc1csc2ccccc12	Tau ThT inhib inconclusive, Tau fluor counter 11µM[quencher]
Cc1cccc(N2C(=O)N(CC(=O)C(C)(C)C)c3ccccc3S2(=O)=O)c1C	none
CCn1cc2nc(SCc3cccc(C(F)(F)F)c3)n(Cc3ccc(C)cc3)c(=O)c2n1	none
COc1ccc(Nc2ncc(C(=O)Nc3cc(Cl)c(OC)cc3OC)c3ccccc23)cc1	Tau fluor counter inconclusive, Tau FP inhib inconclusive
COc1ccc(NC(=S)Nc2ccc(OCc3ccccc3)cc2)cc1OC	Tau ThT inhib inconclusive, Tau fluor counter 25µM[quencher]
CCOC(=O)CSc1nnc(NC(=O)c2cc([N+](=O)[O-])cc([N+](=O)[O-])c2)s1	Tau ThT inhib inconclusive
COc1ccc(N2CCN(C(=O)CS(=O)(=O)c3cccc4nsnc34)CC2)cc1	TexasRed fluor inconclusive
Cc1nc(NCc2ccccc2)c2nc(-c3ccccc3)n(CCCN3CCCCC3C)c2n1 (stereo not given)	none
Cc1cc(Br)c2c(c1)/C(=C/C(=O)c1cccs1)C(=O)N2	Tau ThT inhib inconclusive
Cc1cccc(NC(=O)C(Cc2ccccc2)N2Cc3ccccc3C2=O)c1C (stereo not given)	Tau FP inhib inconclusive
CN1CCN(C2=C(Cl)C(=O)N(c3ccc(Cl)c(Cl)c3)C2=O)CC1	Tau ThT inhib 14µM, Tau FP inhib inconclusive
CCC(=O)N1CCc2cc(Br)cc(S(=O)(=O)CCC(=O)N3CCN(c4ccccc4F)CC3)c21	none
COC(=O)c1ccc(NC(=O)Nc2ccc(F)c(Cl)c2)cc1	Tau ThT inhib inconclusive, Tau fluor counter inconclusive, Tau FP inhib 15.8µM
CC(C)C[C@H](NC(=O)[C@H](CC(C)C)NC(=O)[C@@H](Cc1c[nH]c2ccccc12)NC(=O)[C@H](Cc1ccccc1)NC(=O)[C@@H](Cc1c[nH]c2ccccc12)NC(=O)[C@H](CCC(N)=O)NC(=O)[C@H](CCC(N)=O)NC(=O)[C@@H]1CCCN1C(=O)[C@H](CCCCN)NC(=O)[C@@H]1CCCN1C(=O)[C@H](N)CCCN=C(N)N)C(N)=O	none (no result: Tau ThT inhib, Tau fluor counter, Tau FP inhib)
COc1ccccc1C(=O)NC(=S)/C=C1/N(C)c2ccccc2C1(C)C	none
Cc1nn(-c2nnc(NCc3ccccc3)nn2)c(C)c1Br	Tau ThT inhib 14.1µM, Tau fluor counter inconclusive
Cc1ccc(NC(=O)c2ccc(NCCN)c([N+](=O)[O-])c2)cc1Cl	Tau ThT inhib 13µM, Tau fluor counter inconclusive
CCOc1ccc(NC(=O)/C(C#N)=C\c2ccc(-c3ccc(Cl)cc3)o2)cc1	Tau ThT inhib 1.4µM, TexasRed fluor inconclusive
Cc1ccc(OCC(=O)NNc2c3ccccc3nc3ccccc23)cc1	Tau ThT inhib 13µM, Tau fluor counter 14µM[quencher]
CCn1nc([N+](=O)[O-])c(C(C#N)c2nc3cc(C(F)(F)F)ccc3s2)c(Cl)c1=O (stereo not given)	Tau ThT inhib 4.5µM, Tau fluor counter 6.3µM[quencher], Tau FP inhib 20µM
COc1ccc(OC)c(Nc2nc(-c3cccs3)cs2)c1	Tau ThT inhib inconclusive, Tau fluor counter 16µM[quencher]
Cc1oc(C)c2c(=O)ccc3c(c12)OC(N)=C(C#N)C3c1ccccc1 (stereo not given)	Tau ThT inhib 25µM, Tau fluor counter inconclusive, Tau FP inhib inconclusive
N#C/C(=C/c1ccc(Br)o1)C(N)=O	none
COc1ccc(Cl)cc1NC(=O)Cn1cc2c(n1)CCC(C)C2 (stereo not given)	none
